SENP8 block-1 = blocks human SENP8 cleavage of Nedd8 substrate; Q96LD8; AID 602440; recombinant SENP8, Nedd8 substrate fluorescence; inhibition, % at 20 µM; actives 0.64% (n = 360,000); in the data active = inhibition mostly above about 40%, no sharp cut-off; inactive = mostly below about 27%
SENP7 block = inhibitors of human SENP7 protease | Q9BQF6 | recombinant SENP7, Z-RLRGG-aminoluciferin luminescence, 40 min | inhibition, % at 5 µM | actives 1.5% (n = 330,000) | AID 434973;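 active = inhibition above about 50% at the single test dose, limit read from the data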;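 note: plate controls were DMSO with enzyme for no effect and no enzyme buffer wells for full effect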
Target sequence (Q9BQF6 706-1050 limits assumed): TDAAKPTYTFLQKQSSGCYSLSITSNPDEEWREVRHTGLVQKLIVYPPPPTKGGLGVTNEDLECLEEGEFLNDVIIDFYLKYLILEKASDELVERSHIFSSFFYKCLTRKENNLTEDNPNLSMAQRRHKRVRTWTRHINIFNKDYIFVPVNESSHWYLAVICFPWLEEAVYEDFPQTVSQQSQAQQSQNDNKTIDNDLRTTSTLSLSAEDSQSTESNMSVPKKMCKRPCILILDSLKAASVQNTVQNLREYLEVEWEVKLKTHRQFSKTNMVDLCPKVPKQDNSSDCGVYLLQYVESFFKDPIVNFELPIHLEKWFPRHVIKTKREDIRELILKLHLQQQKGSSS
SENP6 inh = blocks the human protease SENP6. Q9GZR1. Recombinant SENP6 catalytic domain, aminoluciferin luminescence. inhibition, % at 10 µM. actives 1.8% (n = 330,000). AID 2599;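 active = inhibition above about 50% at the single tested dose, limit read from the data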;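 note: plate controls were DMSO wells with enzyme for no effect and DMSO wells lacking enzyme for full effect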
Platelet DG rel = platelet dense granule release activity; human platelet-rich plasma, SFLLRN dense granule ATP release, luminescence; actives 0.22% (n = 300,000); inhibition, %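 (compounds screened at 7.5 µM in platelet-rich plasma)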;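 active = mean replicate score, as percent of positive control, at or above 50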
SENP8 block-2 = inhibitors of human SENP8 protease. purified SENP8, Z-RLRGG-aminoluciferin cleavage, luminescence. inhibition, % at 10 µM. actives 1.2% (n = 330,000). AID 2540; in the data active = inhibition above about 50%
SENP8 conf = human SENP8 inhibition, confirmed; Recombinant SENP8, Z-RLRGG-aminoluciferin luminescence, 60 min; shares compounds with SENP7 block; actives 40% (n = 6,200); inhibition, % at 12.5 µM;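 active = mean inhibition across replicates above about 50%, limit read from the data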
SENP6 confirm = confirmation of human SENP6 protease inhibitors. inhibition, % at 12.5 µM. recombinant SENP6, Z-RLRGG-aminoluciferin luminescence. AID 488915. shares compounds with SENP7 block. actives 58% (n = 6,200)
SENP7 confirm = confirmation of human SENP7 protease inhibitors | AID 488917 | shares compounds with SENP7 block | actives 69% (n = 6,200) | inhibition, % at 12.5 µM | recombinant SENP7, Z-RLRGG-aminoluciferin luminescence, 40 min
Casp3 SENP sel = caspase-3 inhibition (SENP selectivity assay) | shares compounds with SENP7 block | purified caspase-3, Z-DEVD-aminoluciferin luminescence, 60 min | inhibition, % at 12.5 µM | actives 60% (n = 6,200);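 active = mean inhibition above about 50%, limit read from the data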;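 note: plate controls were enzyme with DMSO for no effect and wells without caspase-3 for full effect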
Target sequence (P42574 28-227 limits assumed): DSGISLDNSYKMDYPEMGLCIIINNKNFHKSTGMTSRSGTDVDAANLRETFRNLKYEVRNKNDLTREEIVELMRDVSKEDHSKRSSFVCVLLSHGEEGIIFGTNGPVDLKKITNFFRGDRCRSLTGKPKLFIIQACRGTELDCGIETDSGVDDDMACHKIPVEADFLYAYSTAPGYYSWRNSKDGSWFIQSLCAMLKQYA
Luc interf = interferes with luciferase luminescence in SENP counter-screen. inhibition, % at 12.5 µM. shares compounds with SENP7 block. Pre-incubated SENP8/Z-RLRGG-aminoluciferin, luciferase luminescence interference. actives 39% (n = 6,200);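 active = mean inhibition above about 50% when retested at one dose, limit read from the data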;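 note: plate controls were DMSO wells with completed reaction for no effect and substrate without enzyme for full effect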
Starred values were filed as active, the others as inactive; . = not tested or not shown. Sampled rows, rich in hits. Any-hit rate of the full collection: about 2.4%.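 Rule for the calls, unless noted: active = mean inhibition above about 50% in the one-dose retest (limit read from the data); inactive = the rest.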

SMILES	SENP8 block-1	SENP7 block	SENP6 inh	Platelet DG rel	SENP8 block-2	SENP8 conf	SENP6 confirm	SENP7 confirm	Casp3 SENP sel	Luc interf
CN1C[C@@H]2[C@@H]3C(=O)N(C)C(=O)[C@@H]3[C@](C)(C1=O)N2C(=O)c1ccc(C(F)(F)F)cc1	12	.	.	.	.	.	.	.	.	.
Nc1c(-c2cccc(Cl)c2)cnn1-c1ccccc1	13	38	20	8	21	.	.	.	.	.
C=CCOc1ccn(C)c(=O)n1	8	1	-2	12	3	.	.	.	.	.
Cc1occc1C(=O)N/N=C/C=C/c1ccccc1	22	55*	58*	28	43	70*	68*	91*	86*	70*
CCN(C(=O)COC(=O)c1ccccc1NCCO)C1CCS(=O)(=O)C1 (configuration not stated)	-419	5	1	14	13	.	.	.	.	.
COc1ccccc1Nc1nc(-c2cccnc2)cs1	16	53*	67*	0	50*	-26	39	78*	42	60*
COc1ccc(/C=N/Nc2nncc3ccccc23)cc1	-2	97*	99*	68*	97*	97*	100*	104*	99*	99*
COC(=O)c1ccc(NC(=O)Nc2ccccc2C)cc1	-1	92*	91*	29	83*	89*	89*	99*	89*	48
O=C(/C=C\Nc1ccc(Br)cc1)c1cccnc1	-383	66*	83*	2	57*	66*	64*	83*	71*	41
COc1ccc(C)cc1N(CC(=O)NCCN1CCOCC1)S(=O)(=O)c1ccccc1	22	-2	-3	0	4	.	.	.	.	.
Cc1nn2cc(-c3ccccc3)nc2[nH]c1=O	-497	24	72*	11	38	66*	61*	89*	89*	29
CN(CCC1CCOCC1)C(=O)CC1C(=O)NCCN1Cc1c(F)cccc1Cl (configuration not stated)	-52	3	-13	-12	2	.	.	.	.	.
Cc1cccc(C)c1NC(=O)CSc1nnc(C)n1CC1CCCO1 (configuration not stated)	14	5	-18	-1	7	.	.	.	.	.
Cc1ccc(-c2nc3cc(NC(=O)C(C)C)ccc3o2)cc1C	-280	98*	95*	-4	92*	5	23	12	77*	3
Cc1nn(-c2ccccc2)c(Cl)c1/C=N/NC(=O)c1ccnn1C	5	94*	94*	6	87*	59*	81*	97*	92*	55*
O=S1(=O)CC(N2CCN(CC3CC3)CC2)CN1Cc1ccccc1 (configuration not stated)	16	.	.	.	.	.	.	.	.	.
CCOC(=O)CNC(=O)CSc1ncnc2c1cnn2-c1ccc(C)cc1	-30	13	52*	-4	39	13	15	14	46	8
O=C(NCC1CCCO1)c1cccc(Oc2ccc([N+](=O)[O-])cc2)c1 (configuration not stated)	4	14	-3	-3	-8	.	.	.	.	.
CCCSc1ccc(C(=O)Nc2ccc(F)cc2F)cn1	14	68*	52*	13	36	1	-1	19	22	-7
CCOc1ccc(CNCCN2CCCC2)cc1	13	-5	1	1	6	.	.	.	.	.
COc1ccc(OCc2cccc(C(=O)O)c2)cc1	19	100*	98*	14	97*	100*	101*	103*	99*	99*
COC(=O)c1ccc2c(c1O)C(=O)c1ccccc1C2=O	27	44	71*	4	44	41	55*	66*	74*	10
C=CCc1cccc2cc(C(=O)Nc3cccc(C(=O)O)c3)c(=O)oc12	.	25	55*	6	21	.	.	.	.	.
CC(=O)Oc1ccc(-c2nc3ccccc3c(=O)o2)cc1	-10	10	34	7	-18	.	.	.	.	.
O=C(Nc1ccc(Cl)cc1)Nc1cccc(C(=O)O)c1	14	97*	95*	7	95*	99*	99*	104*	87*	98*
SMILES	SENP8 block-1	SENP7 block	SENP6 inh	Platelet DG rel	SENP8 block-2	SENP8 conf	SENP6 confirm	SENP7 confirm	Casp3 SENP sel	Luc interf
Cc1cc(C)n(-c2ccc(C(=O)OCC(=O)Nc3ccc(S(N)(=O)=O)cc3)cc2)n1	13	-4	-9	.	-14	.	.	.	.	.
CC1=NN(c2ccccc2)C(=O)/C1=C\c1ccc(Oc2ccc([N+](=O)[O-])cc2[N+](=O)[O-])cc1	41*	68*	25	4	4	11	14	0	-1	0
O=C(CC1CCCC1)N1CCN(S(=O)(=O)c2cccc(F)c2)CC1	3	.	.	.	.	.	.	.	.	.
CC1CCc2c(cnc3ncnn23)C1 (configuration not stated)	17	-3	-4	-1	-1	.	.	.	.	.
Cc1cc(C)c(S(=O)(=O)N2CCCCC2CCNC(=O)C(=O)NC2CC2)c(C)c1 (configuration not stated)	6	-7	3	0	-4	.	.	.	.	.
O=C(NCCc1ccc(Cl)cc1)C1CCN(C(=O)c2ccc(F)cc2)CC1	11	-7	-24	12	1	.	.	.	.	.
Nc1c(C(=O)NCc2ccccc2)c2nc3ccccc3nc2n1-c1ccc2c(c1)OCO2	-261	-3	68*	6	30	11	12	-3	3	0
CCOC(=O)CSC1=NC(=O)/C(=C/c2ccc(Br)cc2)S1	11	38	40	0	43	.	.	.	.	.
Cc1ccc(C(=O)Nc2cc3ccccc3oc2=O)cc1	-304	98*	91*	50*	89*	33	33	18	56*	6
Cc1cccc(-c2nsc(SCC(=O)N3CCCC3)n2)c1	33	67*	80*	5	49	59*	65*	87*	77*	55*
O=c1[nH]c(N/N=C/c2ccc(O)cc2)nc2ccccc12	-336	51*	75*	-4	60*	44	62*	86*	81*	71*
C/C(=N\NC(=O)c1n[nH]c2c1CCC2)c1ccco1	9	60*	69*	31	55*	12	68*	91*	91*	65*
O=C(Nc1ccc(F)c(Cl)c1)c1csc(COCCO)n1	14	.	.	.	.	.	.	.	.	.
N/C(=N\OC(=O)c1cccc(Cl)c1)c1ccccn1	11	94*	92*	12	87*	90*	90*	100*	95*	45

Screening results (PubChem)
